Reference: PubChem BioAssay (NCI)
Values joined by “and” are separate entries in the source; they are usually repeats but may differ in a detail not shown here. Equal values may be shown once. Compounds without any hit were thinned out: in the full panel of roughly 83,000, 20% have a hit.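 Single-concentration screen, 48 h exposure, 96-well plates. Endpoint: percent growth. Below 10 = active.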 Unmarked numbers belong to inactive results. Active and inactive are the calls of the source.

Tested on: HCC-2998 colon
Test: NCI-60 one-dose screen, 48 h (100 = growth as untreated, 0 = no growth, -100 = all killed)
Conditions: 10 µM unless noted

Structure (SMILES)	growth
N#CC(C#N)=Cc1cccc(F)c1	110%
O=[N+]([O-])c1ccc2scc3c4ccccc4nc-3c2c1	95.7%
Cc1cc(NC(=O)NCCCOc2ccc(N3C(N)=NC(N)=NC3(C)C)cc2Cl)ccc1S(=O)(=O)F	7.8% (active)
Nc1c(Cl)c(Cl)nc(C(=O)O)c1Cl	95.7%
Cn1cc(C(=O)C[n+]2ccccc2)c2ccccc21	106%
Nc1nc(=S)nc(N)[nH]1	92.1%
C[C@]12CCC(=O)C[C@@H]1CC[C@@H]1[C@@H]2CC[C@]2(C)[C@@H](OC(=O)N(CCCl)N=O)CC[C@@H]12	44.6%
NC1CN2CCC1CC2 (centres undefined)	114%
O=C1NC(=O)C(=C/C=C/c2ccccc2)C(=O)N1	62.1%
O=[N+]([O-])c1cc(Br)c(O)c(Br)c1	96.1%
Cc1cc(Br)c([N+](=O)[O-])cc1[N+](=O)[O-]	111%
C[C@]12CC[C@@H](OC(=O)N(CCCl)N=O)C[C@@H]1CC[C@@H]1[C@@H]2CC[C@]2(C)C(=O)CC[C@@H]12	53.6%
CCOC(=O)C1C(C=C(C)C)C1(C)C (centres undefined)	96%
N[C@@H](CCC(=O)CCl)C(=O)O	111% [20 µM]
Oc1ccc(O)c(Cl)c1	110% and 88.1%
CC(C)c1cccc(C(C)C)c1O	105% and 115%
N#CC(C#N)=C(C#N)C#N	110%
CC(C)CCC1C(=O)NC(=O)NC1=O	107%
COc1ccc(N)cc1N	119%
CC1OC(=O)C(C(C)C)NC(=O)C(C(C)C)OC(=O)C(C(C)C)NC(=O)C(C)OC(=O)C(C(C)C)NC(=O)C(C(C)C)OC(=O)C(C(C)C)NC(=O)C(C)OC(=O)C(C(C)C)NC(=O)C(C(C)C)OC(=O)C(C(C)C)NC1=O (centres undefined)	-16.5% (active)
C[C@H](O)CCC(=O)c1ccoc1	102%
CCCCCCCCCCCCCCCCCC1OCC(COC(=O)O[C@@H](C(=O)O[C@H]2C[C@@]3(O)[C@@H](OC(=O)c4ccccc4)[C@@H]4[C@]5(OC(C)=O)CO[C@@H]5C[C@H](O)[C@@]4(C)C(=O)[C@H](OC(C)=O)C(=C2C)C3(C)C)[C@@H](NC(=O)c2ccccc2)c2ccccc2)O1 (some centres undefined)	32%
O=c1[nH]c(=O)[nH]c(=O)[nH]1	117%
O=CC1(c2ccccc2)CCN(Cc2ccccc2)CC1	101%
CC(=O)Nc1nc2c(s1)C1=CC[C@H]3[C@@H]4CC[C@H](OC(C)=O)[C@@]4(C)CC[C@@H]3[C@@]1(C)CC2	93.7%
CCC1CCC(=O)O1 (centres undefined)	109%
CN(C)C(=S)SSC(=S)N(C)C	109%
ClC1OC(Cl)(Cl)C(Cl)(Cl)OC1(Cl)Cl (centres undefined)	112%
COc1ccc(N)cc1OC	111%

Tested on: KM12 colon
Test: as above
Conditions: 10 µM unless noted

Structure (SMILES)	growth
N#CC(C#N)=Cc1cccc(F)c1	108%
CN(C)c1ccc(C=C2C(=O)NC(=O)NC2=O)cc1	98.9%
[N-]=[N+]=CC(=O)CCC(=O)C=[N+]=[N-]	121%
CC1=C2[C@H]3OC(=O)[C@@H](C)[C@@H]3CC[C@@]2(C)C=CC1=O	105%
O=[N+]([O-])c1ccc2scc3c4ccccc4nc-3c2c1	1.98% (active)
Cc1cc(NC(=O)NCCCOc2ccc(N3C(N)=NC(N)=NC3(C)C)cc2Cl)ccc1S(=O)(=O)F	20.9%
Nc1c(Cl)c(Cl)nc(C(=O)O)c1Cl	101%
Cn1cc(C(=O)C[n+]2ccccc2)c2ccccc21	91.5%
Nc1nc(=S)nc(N)[nH]1	112%
C[C@]12CCC(=O)C[C@@H]1CC[C@@H]1[C@@H]2CC[C@]2(C)[C@@H](OC(=O)N(CCCl)N=O)CC[C@@H]12	3.72% (active)
NC1CN2CCC1CC2 (centres undefined)	115%
O=C(O)C1C(C(=O)O)C2(Cl)C(Cl)=C(Cl)C1(Cl)C2(Cl)Cl (centres undefined)	100% and 105%
O=C1NC(=O)C(=C/C=C/c2ccccc2)C(=O)N1	-40.1% (active)
c1ccc(CCN2CCCCC2)nc1	110%
Cc1cc(Br)c([N+](=O)[O-])cc1[N+](=O)[O-]	91.8%
C[C@]12CC[C@@H](OC(=O)N(CCCl)N=O)C[C@@H]1CC[C@@H]1[C@@H]2CC[C@]2(C)C(=O)CC[C@@H]12	24.5%
CCOC(=O)C1C(C=C(C)C)C1(C)C (centres undefined)	94.5%
N[C@@H](CCC(=O)CCl)C(=O)O	100% [20 µM]

Structure (SMILES)	growth
Oc1ccc(O)c(Cl)c1	100% and 102%
CC(C)c1cccc(C(C)C)c1O	111% and 105%
N#CC(C#N)=C(C#N)C#N	108%
CC(C)CCC1C(=O)NC(=O)NC1=O	98.5%
COc1ccc(N)cc1N	99.7%
CC1OC(=O)C(C(C)C)NC(=O)C(C(C)C)OC(=O)C(C(C)C)NC(=O)C(C)OC(=O)C(C(C)C)NC(=O)C(C(C)C)OC(=O)C(C(C)C)NC(=O)C(C)OC(=O)C(C(C)C)NC(=O)C(C(C)C)OC(=O)C(C(C)C)NC1=O (centres undefined)	0.9% (active)
C[C@H](O)CCC(=O)c1ccoc1	104%
CCCCCCCCCCCCCCCCCC1OCC(COC(=O)O[C@@H](C(=O)O[C@H]2C[C@@]3(O)[C@@H](OC(=O)c4ccccc4)[C@@H]4[C@]5(OC(C)=O)CO[C@@H]5C[C@H](O)[C@@]4(C)C(=O)[C@H](OC(C)=O)C(=C2C)C3(C)C)[C@@H](NC(=O)c2ccccc2)c2ccccc2)O1 (some centres undefined)	14.3%
O=c1[nH]c(=O)[nH]c(=O)[nH]1	107%
O=CC1(c2ccccc2)CCN(Cc2ccccc2)CC1	101%
CC(=O)c1cccc(S(=O)(=O)F)c1	105%
CC(=O)Nc1nc2c(s1)C1=CC[C@H]3[C@@H]4CC[C@H](OC(C)=O)[C@@]4(C)CC[C@@H]3[C@@]1(C)CC2	50.8%
CC1=CC(=O)CCC12CCOC2=O (centres undefined)	104%
CCC1CCC(=O)O1 (centres undefined)	99.7% and 108%
CN(C)C(=S)SSC(=S)N(C)C	81.8% and 95.8%
ClC1OC(Cl)(Cl)C(Cl)(Cl)OC1(Cl)Cl (centres undefined)	104%
COc1ccc(N)cc1OC	100%
